Assay outcomes: PubChem BioAssay, Sanford-Burnham Center for Chemical Genomics
TWEAK Fn14 block: inhibitors of TWEAK-Fn14 signaling, primary screen, luciferase reporter cells, uHTS. TWEAK-stimulated Fn14 reporter cells, luciferase luminescence, 8 h. inhibition, % at 10 µM. AID 1159606, 2016. hit rate 2% among 360,000; in the data active = inhibition above about 50%
TROY signal inh: inhibitors of TROY-driven NF-kB signaling, primary screen, Q293 LMP1-TROYcd cells, NF-kB luciferase, uHTS | Q293 LMP1-TROYcd NF-kB luciferase reporter, 4 h | inhibition, % at 10 µM | hit rate 0.98% among 360,000;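 active = compounds whose plate-normalised and pattern-corrected inhibition of the luciferase reporter signal at the single screening dose is 50% or more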
Peg3 promoter: Peg3 promoter-driven luciferase inhibitors, primary screen, cell-based, HeLa, luciferase luminescence; hit rate 1.7% among 360,000; HeLa PEG-Prom luciferase reporter, overnight; inhibition, % at 20 µM;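 active = inhibition of at least 50% at 20 µM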
HIF-2a block: HIF-2a reporter inhibitors, primary screen, luminescence, 786-0 RCC cells | 786-0 RCC cells HIF-2a reporter, luciferase luminescence, overnight | inhibition, % at 18.8 µM | hit rate 0.72% among 360,000 | AID 624352, 2012;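 active = inhibition of the luminescence signal of 40% or more relative to plate controls, in a single-dose primary screen at 18.75 µM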
KKLEB cytotox: cytotoxicity in KKLEB CF airway cells, primary screen, cytotoxicity control for CF NF-kB inhibitor project, cell-based, uHTS, fluorescence assay plates; hit rate 0.36% among 360,000; KKLEB CF airway cells viability, ATPlite luminescence, overnight; hits give low values; cells stimulated with P. aeruginosa culture filtrate; activity change (cytotoxicity), % at 5 µM;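 active = corrected activity change at or below -50% at 5 µM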
CF NFkB block: inhibitors of PAF-induced NF-kB signaling, primary screen, cell-based, GFP fluorescence, uHTS; AID 588850, 2011; inhibition, % at 5 µM; hit rate 0.86% among 360,000; KKLEB NF-kB-GFP reporter, GFP fluorescence overnight;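 active = at least 50% inhibition at 5 µM, scaled per plate between neutral and stimulator controls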;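 also: PAF is a Pseudomonas aeruginosa culture filtrate used as stimulus; plate controls were PAF-stimulated DMSO wells for no effect and unstimulated DMSO wells for full effect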
Mdm2-MdmX confirm: retested Mdm2-MdmX interaction blockers, confirmation, cell-based, luminescence, single concentration, set 2. hit rate 99% among 740. inhibition, % at 8 µM. SaOS-2 split-luciferase Mdm2/MdmX complementation. shares compounds with HIF-2a block. AID 504601, 2011;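 active = mean inhibition of the luminescence signal across two replicates at or above 26 percent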
Target sequence (O15151 whole entry, looked up): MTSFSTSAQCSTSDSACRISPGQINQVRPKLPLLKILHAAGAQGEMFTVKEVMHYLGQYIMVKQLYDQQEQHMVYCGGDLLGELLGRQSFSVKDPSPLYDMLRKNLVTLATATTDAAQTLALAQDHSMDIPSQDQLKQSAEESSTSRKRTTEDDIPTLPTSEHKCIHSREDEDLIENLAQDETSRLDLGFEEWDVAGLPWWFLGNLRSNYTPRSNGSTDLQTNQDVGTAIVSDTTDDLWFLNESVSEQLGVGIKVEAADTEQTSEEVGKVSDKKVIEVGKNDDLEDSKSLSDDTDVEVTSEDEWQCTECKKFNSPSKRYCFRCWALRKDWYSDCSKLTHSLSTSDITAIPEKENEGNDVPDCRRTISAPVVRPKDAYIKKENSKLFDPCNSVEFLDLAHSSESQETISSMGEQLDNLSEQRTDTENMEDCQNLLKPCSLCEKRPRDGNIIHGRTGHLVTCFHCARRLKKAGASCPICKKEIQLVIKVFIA
Target sequence (Q00987 whole entry, looked up): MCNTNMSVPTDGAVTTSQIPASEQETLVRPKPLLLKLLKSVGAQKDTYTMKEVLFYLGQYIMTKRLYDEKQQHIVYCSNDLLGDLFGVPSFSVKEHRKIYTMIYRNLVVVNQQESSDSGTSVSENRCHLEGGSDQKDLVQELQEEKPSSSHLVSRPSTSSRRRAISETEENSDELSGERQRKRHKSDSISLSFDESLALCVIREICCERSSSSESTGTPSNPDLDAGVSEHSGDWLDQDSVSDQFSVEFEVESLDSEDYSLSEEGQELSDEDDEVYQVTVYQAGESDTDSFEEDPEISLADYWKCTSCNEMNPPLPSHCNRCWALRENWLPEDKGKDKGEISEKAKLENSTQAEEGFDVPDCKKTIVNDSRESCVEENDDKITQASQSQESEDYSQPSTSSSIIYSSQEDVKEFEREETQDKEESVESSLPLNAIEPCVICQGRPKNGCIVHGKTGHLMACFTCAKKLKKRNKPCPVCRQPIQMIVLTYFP
HIF-2a conf: HIF-2a reporter inhibitor retest, confirmation, luminescence, 786-0 RCC cells; shares compounds with HIF-2a block; HIF-2a luciferase reporter luminescence, overnight; inhibition, % at 18.8 µM; hit rate 56% among 1,800;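 active = mean inhibition across four replicates of at least 40 percent at the single tested concentration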
HIF-1a counter: HIF-1a luciferase reporter signal reduction – MiaPaCa-2 cells, single concentration, counter-screen for HIF-2a inhibitor project, confirmation | shares compounds with HIF-2a block | MiaPaCa-2 HIF-1a luciferase reporter, desferoxamine, overnight | inhibition, % at 18.8 µM | hit rate 72% among 1,800;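 active = mean inhibition of the reporter signal across four replicates at the single tested dose of 50% or more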
Active calls of the source: *; . = no result shown. In the library only some 3.9% were active in any assay of this set; here they are far more common.

SMILES	TWEAK Fn14 block	TROY signal inh	Peg3 promoter	HIF-2a block	KKLEB cytotox	CF NFkB block	Mdm2-MdmX confirm	HIF-2a conf	HIF-1a counter
CCOC(=O)C1=CN(CC)S(=O)(=O)NC1c1ccccc1 (stereo unspecified)	5	-2	-6	4	8	-24	.	.	.
O=C(O)CCCCCCCCCCP(=O)(c1ccccc1)c1ccccc1	-94	4	9	21	-1	3	.	.	.
CC(=O)OCCCNc1cc(Sc2nc3ccccc3s2)c2nonc2c1[N+](=O)[O-]	14	26	105*	32	2	2	103*	.	.
COc1cc(/C=C(/C#N)c2nc3ccccc3[nH]2)ccc1OCC(=O)Nc1ccccc1C(C)C	4	-5	5	-11	5	0	101*	.	.
Cc1ccc(C(C)C)c(OCc2nn(CC(=O)c3ccc(Cl)cc3)c3[n+]2CCCCC3)c1	-19	50	112*	49*	-25	41	.	16	106*
Cc1ccc(C(=O)O)cc1NC(=S)NCCc1ccccc1	13	8	0	0	-5	3	.	.	.
CCN(CC(=O)NCc1cccs1)S(=O)(=O)c1c(F)cccc1F	3	3	15	9	0	3	.	.	.
COc1ccc(CNC(=O)COC(=O)CCCOc2ccc(Cl)cc2Cl)cc1	9	5	11	43*	-1	12	.	29	20
O=[N+]([O-])c1ccc(Oc2cccc(Br)c2)c2ccncc12	35	27	36	45*	-23	32	.	29	77*
CC(=O)/C(=C/c1ccccc1)C(=O)Nc1ccccc1C	80*	6	73*	92*	-12	26	.	88*	103*
CCn1ccc2c(OCC(=O)NCCc3ccc(OC)c(OC)c3)cccc2c1=O	-24	-17	2	7	19	-1	.	.	.
Oc1cc(OCc2ccccc2)ccc1-c1[nH]ncc1-c1ccccc1	-22	-24	18	57*	4	-5	.	-12	13
CC(Sc1ncnc2sc(-c3ccccc3)cc12)C(N)=O (stereo unspecified)	-6	-2	-185	-134	-2	-11	.	.	.
Cc1ccccc1CS(=O)(=O)c1nnc([C@H](CC(C)C)NC(=O)OC(C)(C)C)o1	22	32	96*	69*	-2	49	.	14	-5
CC(=O)Nc1ccc2c(c1)CCC2=O	-9	8	2	3	-7	4	.	.	.
NC(Cc1ccc(Cl)cc1)c1csc(NC(=O)NCC2CCCCC2)n1 (stereo unspecified)	-2	4	92*	61*	-17	22	.	-23	101*
CN(C(=S)NC(=O)c1ccccc1)C1CCCCC1	-8	-14	29	50*	-12	-21	.	0	13
CN(C)c1ccc(-c2ccnc3c2CC(C)(C(=O)NCCc2ccccc2)O3)cc1 (stereo unspecified)	-1	0	18	8	-1	-14	.	.	.
CCSc1ccccc1C(=O)N1CCCC1	1	12	12	1	0	12	.	.	.
COc1ccc(C)c2sc(N(CCCN(C)C)C(=O)c3ccc(S(=O)(=O)N4CCc5ccccc5C4)cc3)nc12	-168	38	102*	85*	-84*	75*	.	29	97*
Cc1ccc(C2(c3ccc(C)cc3)CC2C(=O)Nc2ccc([N+](=O)[O-])cc2O)cc1 (stereo unspecified)	66*	56*	53*	-18	-85*	84*	95*	.	.
O=C(CCCOc1ccc(Cl)cc1Cl)NCCc1ccccn1	31	69*	33	59*	-4	3	.	57*	80*
CCCN1C(=O)C(Cc2nc3ccccc3c(=O)n2C)c2ccccc21 (stereo unspecified)	5	-17	25	11	-9	15	.	.	.
Cc1cccc(N2CCN(C(=O)N3CCCCC3)CC2)c1C	11	5	1	2	1	2	.	.	.
C[C@@H]1CC[C@]2(C(=O)O[C@@H]3O[C@H](CO)[C@@H](O)[C@H](O)[C@H]3O)CC[C@]3(C)C(=CCC4[C@@]5(C)CC[C@H](O[C@@H]6OC[C@H](O)[C@H](O[C@@H]7O[C@H](CO)[C@@H](O)[C@H](O)[C@H]7O)[C@H]6O)C(C)(C)C5CC[C@]43C)C2[C@]1(C)O (stereo partly specified)	-3	-9	-31	2	-3	10	.	.	.
SMILES	TWEAK Fn14 block	TROY signal inh	Peg3 promoter	HIF-2a block	KKLEB cytotox	CF NFkB block	Mdm2-MdmX confirm	HIF-2a conf	HIF-1a counter
CCn1c(C)cc(C(=O)CN2C(=O)c3ccccc3S2(=O)=O)c1C	93*	83*	80*	73*	12	18	.	88*	77*
COc1ccccc1NC(=S)N=Nc1c(O)[nH]c2ccc(Br)cc12	-18	-12	92*	7	-18	23	84*	.	.
CC(C)N(Cc1ccccc1)C(=O)CSc1nccn1C	4	10	9	9	0	-4	.	.	.
Cc1[nH]nc2c1C(c1cc(Br)cs1)C(C#N)=C(N)O2 (stereo unspecified)	61*	5	20	43*	-14	60*	.	40*	92*
Cc1ccc(NC(=O)c2cc3ccccc3oc2=O)cc1S(=O)(=O)N(C)C	102*	90*	77*	81*	-20	-1	.	88*	88*
CSC(=N/N=C(\N)c1cnccn1)SC	-18	-9	-31	-17	4	1	.	.	.
CN(C)CCCNC(=O)c1ccc(-c2nc(-c3ccc(Cl)cc3)cs2)cc1	20	-168	103*	88*	-24	6	.	-175	106*
COc1ccc(CNC(=O)/C=C/c2ccc(OCCCF)cc2)cc1	-2	-20	-71	-115	5	-8	.	.	.
